In PubChem BioAssay (NCI):
About 79,000 compounds went through this panel and 15% of them were active in at least one assay; those are over-represented in the sample as a whole. Active and inactive are the calls of the source. Cut-off read from the data, not from the text of the source: active = growth inhibition above about 70%; inactive = the rest.

Legend:
[1] = NCI Yeast Anticancer Drug Screen. Data for the mec2-1 strain (AID 157); conditions: S. cerevisiae mec2-1 strain, active compounds read high
How it was run: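 Yeast mec2-1 mutant treated with compound. Readout: growth inhibition vs vehicle controls.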

[2] = NCI Yeast Anticancer Drug Screen. Data for the rad14 strain (AID 159);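 note: 0% = growth of vehicle-treated control cultures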; conditions: S. cerevisiae rad14 strain growth inhibition, active compounds read high
How it was run: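 Vehicle-treated cultures served as the baseline for growth inhibition of a DNA repair-mutant yeast strain exposed to each compound.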

[3] = NCI Yeast Anticancer Drug Screen. Data for the sgs1 mgt1 strain (AID 161);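 note: 0% = growth of cultures given vehicle only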; conditions: S. cerevisiae sgs1 mgt1 strain, active compounds read high
How it was run: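 Mutant yeast exposed to compound; growth scored against vehicle-only wells.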

[4] = NCI Yeast Anticancer Drug Screen. Data for the CLN2oe strain (AID 163);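 note: 0% = growth of vehicle-only control cultures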; conditions: S. cerevisiae CLN2oe strain, active compounds read high
How it was run: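 Read-out: yeast growth inhibition, expressed relative to vehicle-only controls. The strain bears an engineered cell-cycle alteration.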

[5] = NCI Yeast Anticancer Drug Screen. Data for the cln2 rad14 strain (AID 165);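 note: 0% = growth equal to vehicle treated cultures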; conditions: S. cerevisiae cln2 rad14 strain, active compounds read high
How it was run: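 cln2 rad14 yeast strain; compound exposure; growth inhibition read vs vehicle controls.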

[6] = NCI Yeast Anticancer Drug Screen. Data for the wt2 strain (AID 169);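 note: 0% = growth of vehicle-treated yeast cultures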; conditions: S. cerevisiae wt2 strain growth inhibition, active compounds read high
How it was run: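 Read-out: growth inhibition versus vehicle-treated control cultures after compound exposure of the yeast strain.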

[7] = NCI Yeast Anticancer Drug Screen. Data for the mlh1 strain (AID 171);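 note: 0% = growth of vehicle-treated control cultures of the same strain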; conditions: S. cerevisiae mlh1 strain growth inhibition, active compounds read high
How it was run: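 Read-out: growth inhibition versus vehicle controls. Strain: engineered yeast with a defined DNA repair or cell cycle defect, compound-treated.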

[8] = NCI Yeast Anticancer Drug Screen. Data for the sgs1 strain (AID 173);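 note: 0% = growth of vehicle-only control cultures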; conditions: S. cerevisiae sgs1 mutant, active compounds read high
How it was run: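 Read-out: yeast growth inhibition relative to vehicle controls, following compound exposure of a strain with a defined DNA repair/cell cycle alteration.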

[9] = NCI Yeast Anticancer Drug Screen. Data for the mlh1 rad18 strain (AID 175); conditions: S. cerevisiae mlh1 rad18 strain growth inhibition, active compounds read high
How it was run: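 Yeast w/ defined DNA-repair lesions; compound exposure; growth vs vehicle controls → % inhibition.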

[10] = NCI Yeast Anticancer Drug Screen. Data for the rad18 strain (AID 177); conditions: S. cerevisiae rad18 mutant growth inhibition, active compounds read high
How it was run: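 Readout: growth inhibition vs vehicle controls. Cells: genetically altered yeast strain, DNA repair defect.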

[11] = NCI Yeast Anticancer Drug Screen. Data for the rad52 strain (AID 147);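 note: 0% = growth of vehicle-treated control cultures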; conditions: S. cerevisiae rad52 mutant growth inhibition, active compounds read high
How it was run: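 Read-out: growth inhibition versus vehicle-treated controls. Cells were a DNA repair-deficient yeast strain treated with compounds.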

[12] = NCI Yeast Anticancer Drug Screen. Data for the wt1 strain (AID 149);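 note: 0% = growth of vehicle-treated wt1 cultures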; conditions: S. cerevisiae wt1 strain (SPY 50644) growth inhibition, active compounds read high
How it was run: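 Vehicle-normalised growth inhibition; strain wt1; compound exposure.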

[13] = NCI Yeast Anticancer Drug Screen. Data for the rad50EPP+ strain (AID 151);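 note: 0% = growth of vehicle-treated control cultures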; conditions: S. cerevisiae rad50 mutant strain, active compounds read high
How it was run: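 Growth inhibition read against vehicle controls in rad50EPP+ yeast, a strain altered in DNA damage repair, after compound exposure.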

[14] = NCI Yeast Anticancer Drug Screen. Data for the mgt1 strain (AID 153); conditions: S. cerevisiae mgt1 mutant growth inhibition, active compounds read high
How it was run: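 mgt1 yeast grown with test compound; read-out is growth inhibition versus vehicle-treated cultures.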

[15] = NCI Yeast Anticancer Drug Screen. Data for the rad50 strain (AID 155);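 note: 0% = growth of vehicle-only cultures of the same strain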; conditions: S. cerevisiae rad50 strain growth inhibition, active compounds read high
How it was run: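 A DNA repair-deficient yeast mutant serves as the test organism; compound-induced growth inhibition is calculated against vehicle-treated cells.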

[16] = NCI Yeast Anticancer Drug Screen. Data for the bub3 strain (AID 167); conditions: S. cerevisiae bub3 mutant strain, active compounds read high
How it was run: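 Inhibition values come from growth of compound-treated mutant yeast normalised to vehicle-treated controls.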

[17] = at 5.0 µM (retest, dose inferred, filed as 0.5)
[18] = at 50.0 µM (retest, dose inferred, filed as 5.0)

Measured: growth inhibition

Cc1cc2cc3cc(C)c(N)cc3nc2cc1N
inactive: [1]; at 11.0 µM 13% | [2]; at 1.2 µM -7% | [2]; at 3.7 µM -23% | [2]; at 11.0 µM 5% | [3]; [17] 16% | [4]; at 1.2 µM -1% | [4]; at 3.7 µM 8% | [4]; at 11.0 µM 17% | [4]; at 33.0 µM 46% | [5]; [17] 34% | [5]; at 50.0 µM 46.8% | [6]; at 1.2 µM -7% | [6]; at 3.7 µM -12% | [6]; at 11.0 µM 2% | [6]; at 33.0 µM 56% | [7]; at 1.2 µM -10% | [7]; at 3.7 µM 3% | [7]; at 11.0 µM 24% | [8]; at 1.2 µM -43% | [8]; at 3.7 µM -21% | [8]; at 11.0 µM 0% | [8]; at 33.0 µM 66% | [10]; at 1.2 µM -37% | [10]; at 3.7 µM -25% | [10]; at 11.0 µM -11% | [10]; at 33.0 µM 67%
active: [1]; [17] 78% | [1]; at 33.0 µM 82% | [1]; [18] 98% | [1]; at 50.0 µM 75.5% | [1]; at 100.0 µM 97% | [2]; at 33.0 µM 70% | [2]; at 100.0 µM 92% | [3]; [18] 98% | [3]; at 50.0 µM 85.2% | [4]; at 100.0 µM 83% | [5]; [18] 98% | [6]; at 100.0 µM 94% | [7]; at 33.0 µM 79% | [7]; at 100.0 µM 95% | [8]; at 100.0 µM 91% | [9]; [17] 94% | [9]; [18] 99% | [9]; at 50.0 µM 81.8% | [10]; at 100.0 µM 92%

CCN(CC)CCNc1ccc([N+](=O)[O-])c2nc3ccccc3c(N)c12
inactive: [11]; at 1.2 µM 1% | [11]; at 3.7 µM -6% | [11]; at 11.0 µM 10% | [11]; at 33.0 µM 31% | [12]; at 1.2 µM -10% | [12]; at 3.7 µM -7% | [12]; at 11.0 µM -13% | [12]; at 33.0 µM -9% | [12]; at 100.0 µM -6% | [13]; at 1.2 µM -14% | [13]; at 3.7 µM -4% | [13]; at 11.0 µM 1% | [13]; at 33.0 µM 34% | [14]; at 1.2 µM -14% | [14]; at 3.7 µM -18% | [14]; at 11.0 µM -20% | [14]; at 33.0 µM -21% | [14]; at 100.0 µM -15% | [15]; at 1.2 µM 10% | [15]; at 3.7 µM 14% | [15]; [17] 2% | [15]; at 11.0 µM 15% | [15]; at 33.0 µM 46% | [1]; at 1.2 µM -13% | [1]; at 3.7 µM -23% | [1]; [17] -5% | [1]; at 11.0 µM -11% | [1]; at 33.0 µM -13% | [1]; [18] -2% | [1]; at 50.0 µM 35.2% | [1]; at 100.0 µM 0% | [2]; at 1.2 µM -8% | [2]; at 3.7 µM -19% | [2]; at 11.0 µM -26% | [2]; at 33.0 µM -34% | [2]; at 100.0 µM -8% | [4]; at 1.2 µM 5% | [4]; at 3.7 µM -7% | [4]; at 11.0 µM -12% | [4]; at 33.0 µM -6% | [4]; at 100.0 µM 4% | [5]; [17] 7% | [5]; [18] 39% | [5]; at 50.0 µM 36.6% | [16]; at 1.2 µM -15% | [16]; at 3.7 µM -40% | [16]; [17] -9% | [16]; at 11.0 µM -21% | [16]; at 33.0 µM -12% | [16]; [18] 20% | [16]; at 50.0 µM 7.35% | [16]; at 100.0 µM -11% | [6]; at 1.2 µM 1% | [6]; at 3.7 µM -1% | [6]; at 11.0 µM -2% | [6]; at 33.0 µM -3% | [6]; at 100.0 µM 2% | [7]; at 1.2 µM -5% | [7]; at 3.7 µM -7% | [7]; at 11.0 µM -9% | [7]; at 33.0 µM -4% | [7]; at 100.0 µM 8% | [8]; at 1.2 µM -4% | [8]; at 3.7 µM 2% | [8]; at 11.0 µM 6% | [8]; at 33.0 µM -2% | [8]; at 100.0 µM 13% | [9]; [17] -28% | [9]; [18] 15% | [10]; at 1.2 µM -6% | [10]; at 3.7 µM -9% | [10]; at 11.0 µM -10% | [10]; at 33.0 µM -8% | [10]; at 100.0 µM -4%
active: [11]; at 100.0 µM 81% | [13]; at 100.0 µM 77% | [15]; [18] 71% | [15]; at 50.0 µM 74.3% | [15]; at 100.0 µM 84% | [9]; at 50.0 µM 85.2%

O=C1c2ccccc2C(=O)N1CCCC(=O)n1cc(F)c(=O)[nH]c1=O
inactive: [11]; at 1.2 µM -31% | [11]; at 3.7 µM -33% | [11]; at 11.0 µM 0% | [11]; at 33.0 µM 29% | [11]; at 100.0 µM 8% | [12]; at 1.2 µM -51% | [12]; at 3.7 µM -43% | [12]; at 11.0 µM -26% | [12]; at 33.0 µM -21% | [12]; at 100.0 µM 34% | [13]; at 1.2 µM -25% | [13]; at 3.7 µM -16% | [13]; at 11.0 µM 27% | [13]; at 33.0 µM 69% | [14]; at 1.2 µM 5% | [14]; at 3.7 µM 23% | [14]; at 11.0 µM 47% | [15]; at 1.2 µM -3% | [15]; at 3.7 µM 2% | [15]; [17] 27% | [15]; at 11.0 µM 18% | [15]; at 33.0 µM 51% | [15]; [18] 66% | [1]; at 1.2 µM -24% | [1]; at 3.7 µM -19% | [1]; [17] 20% | [1]; at 11.0 µM 18% | [2]; at 1.2 µM -33% | [2]; at 3.7 µM -40% | [2]; at 11.0 µM -26% | [2]; at 33.0 µM -7% | [2]; at 100.0 µM 40% | [3]; [17] 24% | [3]; [18] 64% | [5]; [17] 30% | [5]; [18] 61% | [5]; at 50.0 µM 27.1% | [16]; at 1.2 µM 9% | [16]; at 3.7 µM 17% | [16]; [17] 11% | [16]; at 11.0 µM 10% | [16]; at 33.0 µM 45% | [16]; [18] 19% | [16]; at 50.0 µM 46.5% | [16]; at 100.0 µM 60% | [6]; at 1.2 µM -19% | [6]; at 3.7 µM -12% | [6]; at 11.0 µM 16% | [6]; at 33.0 µM 56% | [7]; at 1.2 µM -20% | [7]; at 3.7 µM -18% | [7]; at 11.0 µM 17% | [7]; at 33.0 µM 59% | [8]; at 1.2 µM -14% | [8]; at 3.7 µM 7% | [8]; at 11.0 µM 41% | [9]; [17] 39% | [9]; [18] 68% | [9]; at 50.0 µM 60.2% | [10]; at 1.2 µM 11% | [10]; at 3.7 µM 5% | [10]; at 11.0 µM 14% | [10]; at 33.0 µM 42% | [10]; at 100.0 µM 68%
active: [13]; at 100.0 µM 88% | [14]; at 33.0 µM 74% | [14]; at 100.0 µM 91% | [15]; at 50.0 µM 71.3% | [15]; at 100.0 µM 79% | [1]; at 33.0 µM 73% | [1]; [18] 88% | [1]; at 50.0 µM 83.2% | [1]; at 100.0 µM 93% | [3]; at 50.0 µM 85.2% | [6]; at 100.0 µM 82% | [7]; at 100.0 µM 78% | [8]; at 33.0 µM 72% | [8]; at 100.0 µM 88%
